# Measurements as given in PubChem BioAssay AID623957 (NMMLSC, 2012).
# The source made the active and inactive calls.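 The calls were made as follows: active = compounds whose fitted half-maximal concentration for lowering the signal is under 100 µM; inactive = the rest.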
# Experiment: compound effect on K562 vector-control line – cell-based, flow cytometry, cherry pick set 1, counter-screen for ABCB6 inhibitor project, dose response (AID 623957)
# Conditions: K562 vector-only cells, flow cytometry fluorescence, 1 h; series mostly up to 100 µM
row,SMILES,outcome
1,COC(=O)C(NC(=O)CCc1nnc2ccc(N3CCC(C)CC3)nn12)C(C)C (configuration not stated),inactive
2,CCOC(=O)C1CCN(C(=O)CCc2nnc3ccc(N4CCN(C)CC4)nn23)CC1,inactive
3,CCN(CC)S(=O)(=O)c1cccc(-n2c(O)c(C=Nc3ccccc3C(=O)O)c3ccccc3c2=O)c1,inactive
4,CCCNC(=O)CCc1nnc2ccc(N3CCC(C)CC3)nn12,inactive
5,Cc1ccc(NC(=O)c2nc(S(=O)(=O)Cc3ccccc3)ncc2Cl)cc1,inactive
6,CCC(C)NC(=O)CCc1nnc2ccc(N3CCC(C)CC3)nn12 (configuration not stated),inactive
7,CN1CCN(C(=O)CCc2nnc3ccc(N4CCC5(CC4)OCCO5)nn23)CC1,inactive
8,CC1CCN(C(=O)CCc2nnc3ccc(N4CCC5(CC4)OCCO5)nn23)CC1,inactive
9,Cc1cccc(CS(=O)(=O)c2ncc(Cl)c(C(=O)Nc3c(C)cccc3C)n2)c1,inactive
10,CCOC(=O)CNC(=O)CCc1nnc2ccc(N3CCC(C)CC3)nn12,inactive
11,Cc1cccc(CS(=O)(=O)c2ncc(Cl)c(C(=O)Nc3ccc(F)cc3)n2)c1,inactive
12,CCOCCCNC(=O)CCc1nnc2ccc(N3CCCCC3)nn12,inactive
13,COC(=O)C(NC(=O)CCc1nnc2ccc(N3CCCCC3)nn12)C(C)C (configuration not stated),inactive
14,CCc1ccc(CNC(=O)C2Cc3cc(S(=O)(=O)N4CCCC4)ccc3N2C(C)=O)cc1 (configuration not stated),inactive
15,CCOC(=O)C(C)NC(=O)CCc1nnc2ccc(N3CCC(C)CC3)nn12 (configuration not stated),inactive
16,CCOC(=O)N1CCN(CC(=O)Nc2ccc(C)cc2)CC1,inactive
17,COC(=O)c1ccc(NC(=O)c2nc(S(=O)(=O)Cc3cccc(C)c3)ncc2Cl)cc1,inactive
